These results are taken from article PMC7862700, “An all-to-all approach to the identification of sequence-specific readers for epigenetic DNA modifications on cytosine”.

Test in all cases: DAPPL (digital affinity profiling via proximity ligation, sequencing); 10 mM Tris-HCl pH 7.5, 50 mM NaCl, 1 mM DTT, 4% glycerol, room temperature, 30 min; GST-TFs on glutathione beads, 16-mer random dsDNA library, 0.1% formaldehyde crosslink after washing; high values mean tight binding
Common to all, as to settings: protein: recombinant; tags: N-terminal GST; dsDNA, one strand shown

For assay [1], the target named is T1, FLI1 (Homo sapiens, UniProt Q01543 1-452).
T1 sequence: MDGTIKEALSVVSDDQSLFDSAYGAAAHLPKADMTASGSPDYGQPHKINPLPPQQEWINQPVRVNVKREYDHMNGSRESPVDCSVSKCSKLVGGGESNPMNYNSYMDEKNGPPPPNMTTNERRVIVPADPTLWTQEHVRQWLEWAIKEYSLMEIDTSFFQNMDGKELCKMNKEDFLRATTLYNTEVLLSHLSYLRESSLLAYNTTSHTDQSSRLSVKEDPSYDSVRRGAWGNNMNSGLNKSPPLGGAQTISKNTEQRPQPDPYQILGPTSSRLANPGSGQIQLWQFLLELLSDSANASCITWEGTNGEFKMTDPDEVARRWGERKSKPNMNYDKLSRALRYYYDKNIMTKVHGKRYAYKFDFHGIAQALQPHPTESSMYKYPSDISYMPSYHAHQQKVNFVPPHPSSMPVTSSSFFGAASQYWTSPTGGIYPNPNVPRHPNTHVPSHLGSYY
In a few lines: (§1)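 Binding signal is given per hexamer as its read frequency for a factor divided by its frequency in the tag-only sample. GST-fused human transcription factors were expressed in yeast, captured on glutathione beads, barcoded with DNA and pooled with that sample, then incubated with 200 nmole of a 16-mer random double-stranded DNA library in Tris/NaCl/DTT/glycerol buffer for 30 min at room temperature. The pools were then washed, crosslinked, proximity-ligated, amplified by PCR and sequenced on an Illumina NextSeq500.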

Assay [2] has as its target T2, ELK1 (Homo sapiens, UniProt P19419 1-428).
T2 sequence: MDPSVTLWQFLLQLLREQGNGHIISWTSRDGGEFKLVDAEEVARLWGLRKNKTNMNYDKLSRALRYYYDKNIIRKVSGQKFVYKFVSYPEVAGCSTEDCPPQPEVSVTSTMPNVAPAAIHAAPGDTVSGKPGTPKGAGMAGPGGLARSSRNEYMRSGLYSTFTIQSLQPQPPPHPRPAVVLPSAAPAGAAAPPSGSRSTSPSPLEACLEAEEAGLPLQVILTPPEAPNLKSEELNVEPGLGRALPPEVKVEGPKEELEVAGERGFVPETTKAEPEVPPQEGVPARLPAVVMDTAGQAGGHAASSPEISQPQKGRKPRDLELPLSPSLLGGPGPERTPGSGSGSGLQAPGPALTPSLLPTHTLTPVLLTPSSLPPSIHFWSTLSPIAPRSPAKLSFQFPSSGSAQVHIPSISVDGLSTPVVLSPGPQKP
In outline:
as §1

Assay [3] deals with T3, GABPA (Homo sapiens, UniProt Q06546 1-454).
T3 sequence: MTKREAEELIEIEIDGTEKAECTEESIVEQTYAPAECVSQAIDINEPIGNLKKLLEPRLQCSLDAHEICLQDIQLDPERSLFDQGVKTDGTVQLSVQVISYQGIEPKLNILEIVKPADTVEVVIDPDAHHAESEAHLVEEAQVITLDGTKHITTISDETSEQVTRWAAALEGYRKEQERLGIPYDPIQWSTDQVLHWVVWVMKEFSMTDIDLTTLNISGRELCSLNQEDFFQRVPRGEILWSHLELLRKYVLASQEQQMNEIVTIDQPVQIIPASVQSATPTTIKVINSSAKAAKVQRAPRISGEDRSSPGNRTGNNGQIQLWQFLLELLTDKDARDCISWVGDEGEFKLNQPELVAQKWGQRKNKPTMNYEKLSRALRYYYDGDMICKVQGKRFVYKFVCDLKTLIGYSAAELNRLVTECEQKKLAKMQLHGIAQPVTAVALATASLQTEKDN
In outline: as §1

Assay [4] addresses T4, ERG (Homo sapiens, UniProt P11308 1-479).
T4 sequence: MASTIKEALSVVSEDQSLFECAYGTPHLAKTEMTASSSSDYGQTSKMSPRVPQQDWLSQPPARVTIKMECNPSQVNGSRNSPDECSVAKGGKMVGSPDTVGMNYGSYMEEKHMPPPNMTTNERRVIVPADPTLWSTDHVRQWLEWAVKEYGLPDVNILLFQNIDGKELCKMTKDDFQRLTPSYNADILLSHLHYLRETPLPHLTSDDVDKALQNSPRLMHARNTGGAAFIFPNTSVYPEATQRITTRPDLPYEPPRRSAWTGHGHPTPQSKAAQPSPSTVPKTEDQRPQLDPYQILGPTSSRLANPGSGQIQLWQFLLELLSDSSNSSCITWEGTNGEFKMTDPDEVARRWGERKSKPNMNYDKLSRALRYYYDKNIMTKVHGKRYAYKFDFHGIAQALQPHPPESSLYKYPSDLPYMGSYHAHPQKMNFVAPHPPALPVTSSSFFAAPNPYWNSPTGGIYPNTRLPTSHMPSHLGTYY
In outline:
as §1

Assay [5] concerns the target ELF1 (Homo sapiens, UniProt P32519 1-619). In outline: as §1
The target of assay [6] is T5, EHF (Homo sapiens, UniProt Q9NZC4 1-300).
T5 sequence: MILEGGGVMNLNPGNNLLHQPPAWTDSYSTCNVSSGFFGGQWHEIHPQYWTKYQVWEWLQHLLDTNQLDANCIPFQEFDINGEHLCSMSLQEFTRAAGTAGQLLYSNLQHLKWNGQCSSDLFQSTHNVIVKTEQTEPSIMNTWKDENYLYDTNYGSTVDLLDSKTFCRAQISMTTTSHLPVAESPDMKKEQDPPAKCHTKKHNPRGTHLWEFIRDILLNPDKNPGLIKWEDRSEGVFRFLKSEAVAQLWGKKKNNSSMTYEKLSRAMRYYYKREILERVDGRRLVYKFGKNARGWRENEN
In a few lines:
as §1

Assay [7] addresses SPI1 (Homo sapiens, UniProt P17947 1-270). In a few lines: as §1
In assay [8] the target is SPIB (Homo sapiens, UniProt Q01892 1-262). In outline: as §1
Sequence of SPIB (Q01892 whole entry): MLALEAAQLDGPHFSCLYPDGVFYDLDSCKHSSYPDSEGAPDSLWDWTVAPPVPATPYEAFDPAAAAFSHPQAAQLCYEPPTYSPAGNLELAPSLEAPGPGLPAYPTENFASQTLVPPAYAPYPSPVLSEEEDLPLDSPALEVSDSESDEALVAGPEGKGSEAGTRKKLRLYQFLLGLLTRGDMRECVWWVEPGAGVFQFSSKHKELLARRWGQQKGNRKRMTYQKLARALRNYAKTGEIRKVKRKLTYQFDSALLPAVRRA
Assay [9] deals with T6, ELK3 (Homo sapiens, UniProt P41970 1-407).
T6 sequence: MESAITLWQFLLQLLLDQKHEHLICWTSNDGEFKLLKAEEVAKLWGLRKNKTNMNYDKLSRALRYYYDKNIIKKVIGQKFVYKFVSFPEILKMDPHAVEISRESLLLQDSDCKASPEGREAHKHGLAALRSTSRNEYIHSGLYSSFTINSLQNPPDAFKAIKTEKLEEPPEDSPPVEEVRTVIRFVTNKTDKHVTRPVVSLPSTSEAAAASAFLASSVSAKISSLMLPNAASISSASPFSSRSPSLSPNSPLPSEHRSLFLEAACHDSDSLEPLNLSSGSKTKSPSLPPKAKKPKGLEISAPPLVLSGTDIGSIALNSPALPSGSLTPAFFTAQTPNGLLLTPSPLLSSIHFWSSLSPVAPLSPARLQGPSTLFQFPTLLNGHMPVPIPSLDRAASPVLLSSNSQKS
In outline: as §1

In assay [10] the target is T7, FEV (Homo sapiens, UniProt Q99581 1-238).
T7 sequence: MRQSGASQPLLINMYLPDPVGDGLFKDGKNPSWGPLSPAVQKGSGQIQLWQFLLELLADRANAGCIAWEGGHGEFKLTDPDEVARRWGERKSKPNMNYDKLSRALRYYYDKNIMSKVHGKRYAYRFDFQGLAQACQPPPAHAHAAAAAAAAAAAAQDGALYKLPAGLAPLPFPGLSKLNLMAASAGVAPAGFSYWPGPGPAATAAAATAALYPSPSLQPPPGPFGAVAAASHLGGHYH
In a few lines:
as §1

The target of assay [11] is ETV5 (Homo sapiens, UniProt P41161 1-510). In outline: as §1
Sequence of ETV5 (P41161 whole entry): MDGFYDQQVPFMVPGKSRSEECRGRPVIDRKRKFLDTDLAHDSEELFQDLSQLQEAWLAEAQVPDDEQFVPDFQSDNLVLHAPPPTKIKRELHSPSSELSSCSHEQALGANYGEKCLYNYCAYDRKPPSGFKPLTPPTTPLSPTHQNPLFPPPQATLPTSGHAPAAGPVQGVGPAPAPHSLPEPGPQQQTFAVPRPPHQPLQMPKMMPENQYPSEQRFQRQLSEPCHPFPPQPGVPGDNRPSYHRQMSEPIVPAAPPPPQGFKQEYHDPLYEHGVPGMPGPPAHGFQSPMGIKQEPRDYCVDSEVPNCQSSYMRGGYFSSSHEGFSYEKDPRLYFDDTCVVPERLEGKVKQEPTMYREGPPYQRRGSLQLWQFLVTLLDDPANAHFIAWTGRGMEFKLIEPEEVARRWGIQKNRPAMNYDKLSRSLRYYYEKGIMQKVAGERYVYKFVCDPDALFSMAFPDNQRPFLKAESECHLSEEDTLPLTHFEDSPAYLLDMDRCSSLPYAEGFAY
Assay [12] has as its target T8, SPIC (Homo sapiens, UniProt Q8N5J4 1-248).
T8 sequence: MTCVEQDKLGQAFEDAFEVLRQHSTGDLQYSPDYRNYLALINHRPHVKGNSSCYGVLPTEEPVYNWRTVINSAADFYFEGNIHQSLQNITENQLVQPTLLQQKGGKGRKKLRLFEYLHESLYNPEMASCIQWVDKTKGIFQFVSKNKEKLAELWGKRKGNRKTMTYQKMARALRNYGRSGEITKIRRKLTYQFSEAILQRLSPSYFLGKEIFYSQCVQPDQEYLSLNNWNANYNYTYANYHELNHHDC
In outline: as §1

Assay [13] deals with ELF4 (Homo sapiens, UniProt Q99607 1-663). In outline: as §1
Sequence of ELF4 (Q99607 whole entry): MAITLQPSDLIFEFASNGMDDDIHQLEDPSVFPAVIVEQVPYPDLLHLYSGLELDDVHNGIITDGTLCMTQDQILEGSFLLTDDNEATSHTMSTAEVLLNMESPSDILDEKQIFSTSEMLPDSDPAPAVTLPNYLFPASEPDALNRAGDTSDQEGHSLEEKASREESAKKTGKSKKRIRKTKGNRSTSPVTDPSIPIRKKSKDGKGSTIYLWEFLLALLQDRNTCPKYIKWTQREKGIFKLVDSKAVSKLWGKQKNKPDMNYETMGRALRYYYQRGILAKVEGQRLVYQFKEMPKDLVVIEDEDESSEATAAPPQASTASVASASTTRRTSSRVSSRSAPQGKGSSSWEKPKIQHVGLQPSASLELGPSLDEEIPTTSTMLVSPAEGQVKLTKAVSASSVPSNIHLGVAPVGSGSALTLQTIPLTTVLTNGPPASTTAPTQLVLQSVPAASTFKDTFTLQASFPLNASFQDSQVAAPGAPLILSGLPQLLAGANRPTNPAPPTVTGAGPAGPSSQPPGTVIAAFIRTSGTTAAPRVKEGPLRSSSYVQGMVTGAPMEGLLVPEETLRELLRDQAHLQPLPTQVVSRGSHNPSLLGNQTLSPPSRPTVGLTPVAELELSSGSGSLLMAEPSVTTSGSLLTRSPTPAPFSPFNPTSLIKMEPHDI
For assay [14], the target named is T9, ELK4 (Homo sapiens, UniProt P28324-2 1-405).
T9 sequence: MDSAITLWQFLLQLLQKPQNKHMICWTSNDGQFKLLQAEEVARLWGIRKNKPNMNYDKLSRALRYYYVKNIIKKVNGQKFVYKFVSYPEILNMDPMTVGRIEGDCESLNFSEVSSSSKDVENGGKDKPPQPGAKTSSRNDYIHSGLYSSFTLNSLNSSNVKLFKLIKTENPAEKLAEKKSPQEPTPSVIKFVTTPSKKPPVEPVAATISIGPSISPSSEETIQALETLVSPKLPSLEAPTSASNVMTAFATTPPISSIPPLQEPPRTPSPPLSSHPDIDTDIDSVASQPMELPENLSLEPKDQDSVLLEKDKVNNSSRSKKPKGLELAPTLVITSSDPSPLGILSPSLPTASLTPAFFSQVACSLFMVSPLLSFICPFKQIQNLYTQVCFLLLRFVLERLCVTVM
In outline:
as §1

Assay [15] deals with T10, ETV2 (Homo sapiens, UniProt O00321 1-342).
T10 sequence: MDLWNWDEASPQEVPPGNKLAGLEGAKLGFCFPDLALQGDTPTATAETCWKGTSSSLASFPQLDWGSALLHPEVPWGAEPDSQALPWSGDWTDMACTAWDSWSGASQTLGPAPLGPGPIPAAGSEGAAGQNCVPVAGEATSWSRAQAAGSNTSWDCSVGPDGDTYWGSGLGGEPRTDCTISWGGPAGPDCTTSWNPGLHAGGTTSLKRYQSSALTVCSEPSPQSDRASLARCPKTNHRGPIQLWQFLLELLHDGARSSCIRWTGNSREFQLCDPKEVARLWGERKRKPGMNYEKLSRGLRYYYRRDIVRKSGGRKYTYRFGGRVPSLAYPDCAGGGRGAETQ
In outline: as §1

For assay [16], the target named is T11, ELF3 (Homo sapiens, UniProt P78545 1-371).
T11 sequence: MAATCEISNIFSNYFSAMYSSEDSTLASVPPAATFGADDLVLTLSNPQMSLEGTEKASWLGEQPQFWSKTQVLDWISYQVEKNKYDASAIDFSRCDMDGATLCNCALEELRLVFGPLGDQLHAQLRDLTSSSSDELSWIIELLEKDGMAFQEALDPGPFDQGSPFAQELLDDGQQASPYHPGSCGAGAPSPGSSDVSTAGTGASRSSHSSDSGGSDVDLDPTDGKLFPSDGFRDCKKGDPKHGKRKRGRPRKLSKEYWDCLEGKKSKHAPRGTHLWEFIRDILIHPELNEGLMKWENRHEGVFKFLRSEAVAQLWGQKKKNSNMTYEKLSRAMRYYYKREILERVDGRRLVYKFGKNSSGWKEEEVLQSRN
In outline: as §1

In assay [17] the target is CRX (Homo sapiens, UniProt O43186 1-299). In outline:
as §1

Assay [18] deals with ETV1 (Homo sapiens, UniProt P50549 1-477). In a few lines:
as §1

Sequence of ELF1 (P32519 whole entry): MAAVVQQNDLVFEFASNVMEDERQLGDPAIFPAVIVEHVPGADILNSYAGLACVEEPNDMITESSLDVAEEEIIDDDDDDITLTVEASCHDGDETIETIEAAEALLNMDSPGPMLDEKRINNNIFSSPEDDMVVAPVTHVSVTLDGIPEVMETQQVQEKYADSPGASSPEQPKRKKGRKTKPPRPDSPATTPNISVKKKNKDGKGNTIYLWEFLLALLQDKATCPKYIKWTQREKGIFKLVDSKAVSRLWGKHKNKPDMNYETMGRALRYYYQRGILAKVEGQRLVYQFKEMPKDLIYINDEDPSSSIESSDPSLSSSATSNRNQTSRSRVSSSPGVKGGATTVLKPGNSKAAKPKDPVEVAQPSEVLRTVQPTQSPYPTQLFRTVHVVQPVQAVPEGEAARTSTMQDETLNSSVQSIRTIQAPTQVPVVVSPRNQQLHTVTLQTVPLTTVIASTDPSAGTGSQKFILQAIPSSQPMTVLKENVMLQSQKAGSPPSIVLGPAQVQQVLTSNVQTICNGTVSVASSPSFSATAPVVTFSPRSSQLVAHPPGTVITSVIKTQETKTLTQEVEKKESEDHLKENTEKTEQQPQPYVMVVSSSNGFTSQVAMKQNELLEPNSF
Sequence of CRX (O43186 whole entry): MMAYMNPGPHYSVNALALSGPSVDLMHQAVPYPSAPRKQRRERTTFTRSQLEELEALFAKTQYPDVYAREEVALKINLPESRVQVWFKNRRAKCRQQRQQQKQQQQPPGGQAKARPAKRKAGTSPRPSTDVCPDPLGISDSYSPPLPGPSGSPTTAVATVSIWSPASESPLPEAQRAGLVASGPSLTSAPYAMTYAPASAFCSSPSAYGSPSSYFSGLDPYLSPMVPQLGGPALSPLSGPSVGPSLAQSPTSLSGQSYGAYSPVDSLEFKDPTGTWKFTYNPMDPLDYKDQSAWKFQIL
Sequence of ETV1 (P50549 whole entry): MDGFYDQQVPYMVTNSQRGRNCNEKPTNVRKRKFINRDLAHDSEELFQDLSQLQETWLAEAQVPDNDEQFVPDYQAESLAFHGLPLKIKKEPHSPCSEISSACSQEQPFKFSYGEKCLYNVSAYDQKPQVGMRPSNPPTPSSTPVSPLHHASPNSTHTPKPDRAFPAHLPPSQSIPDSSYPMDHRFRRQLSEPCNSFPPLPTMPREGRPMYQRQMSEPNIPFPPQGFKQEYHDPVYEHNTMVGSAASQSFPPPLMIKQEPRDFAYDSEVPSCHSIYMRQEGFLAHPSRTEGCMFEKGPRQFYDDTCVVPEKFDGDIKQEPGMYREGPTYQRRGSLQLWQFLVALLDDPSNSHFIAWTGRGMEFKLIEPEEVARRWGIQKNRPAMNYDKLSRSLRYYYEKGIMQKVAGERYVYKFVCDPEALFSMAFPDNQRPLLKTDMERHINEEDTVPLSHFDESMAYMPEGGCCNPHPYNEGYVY

Regarding ACCTTG, the binding signal in [1] was 1.27 fold enrichment (6-mer frequency, TF over GST control); in assay [2], 1.37 fold enrichment (6-mer frequency, TF over GST control); in assay [3], 1.24 fold enrichment (6-mer frequency, TF over GST control); in [4], 1.1 fold enrichment (6-mer frequency, TF over GST control); in assay [5], 1.21 fold enrichment (6-mer frequency, TF over GST control); in [6], 1.3 fold enrichment (6-mer frequency, TF over GST control). Moreover, the binding signal in assay [7] is 1.17 fold enrichment (6-mer frequency, TF over GST control); in assay [8] it was 1.18 fold enrichment (6-mer frequency, TF over GST control); in assay [9], 1.38 fold enrichment (6-mer frequency, TF over GST control); in [10], 1.12 fold enrichment (6-mer frequency, TF over GST control); in [11], 1.2 fold enrichment (6-mer frequency, TF over GST control); in [12] it was 1.17 fold enrichment (6-mer frequency, TF over GST control). The binding signal in assay [13] was 1.22 fold enrichment (6-mer frequency, TF over GST control); in assay [14], 1.21 fold enrichment (6-mer frequency, TF over GST control); in assay [15], 1.4 fold enrichment (6-mer frequency, TF over GST control); in [16], 1.29 fold enrichment (6-mer frequency, TF over GST control); in [17], 1.03 fold enrichment (6-mer frequency, TF over GST control); in [18], 1.21 fold enrichment (6-mer frequency, TF over GST control).

With TCAATG, the binding signal in [1] is 1.08 fold enrichment (6-mer frequency, TF over GST control); in [2], 1.13 fold enrichment (6-mer frequency, TF over GST control); in [3], 1.11 fold enrichment (6-mer frequency, TF over GST control); in assay [4], 1.1 fold enrichment (6-mer frequency, TF over GST control); in assay [5] it was 1.04 fold enrichment (6-mer frequency, TF over GST control); in assay [6], 1.04 fold enrichment (6-mer frequency, TF over GST control). The binding signal in assay [7] is 1.07 fold enrichment (6-mer frequency, TF over GST control); in [8] it was 1.11 fold enrichment (6-mer frequency, TF over GST control); in [9], 1.07 fold enrichment (6-mer frequency, TF over GST control); in [10] it was 1.03 fold enrichment (6-mer frequency, TF over GST control); in assay [11], 1.02 fold enrichment (6-mer frequency, TF over GST control); in [12], 1.09 fold enrichment (6-mer frequency, TF over GST control). In addition, the binding signal in [13] was 1.06 fold enrichment (6-mer frequency, TF over GST control); in [14], 1.04 fold enrichment (6-mer frequency, TF over GST control); in assay [15] it was 1.05 fold enrichment (6-mer frequency, TF over GST control); in [16], 1.03 fold enrichment (6-mer frequency, TF over GST control); in [17], 1.02 fold enrichment (6-mer frequency, TF over GST control); in assay [18], 1.15 fold enrichment (6-mer frequency, TF over GST control).
